DT40 TDP1 no CPT – qHTS for Inhibitors of human tyrosyl-DNA phosphodiesterase 1 (TDP1): qHTS in cells in absence of CPT | DT40 Tdp1-/- hTDP1 cells, no CPT, ATP luminescence, 48 h | Potency, µM (highest dose often 46.2 µM), for inactives: at the highest dose activity change, negative = growth inhibition, hits mostly inhibitors | actives 15% (n = 420,000) | AID 686978, 2013; also: nearly all actives have a fitted effect of over 55% in size
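A cellular qHTS used chicken DT40 cells lacking endogenous Tdp1 but carrying stably transfected human TDP1. Compounds were applied without camptothecin, and cell growth kinetics were judged by ATP-dependent luminescence after ≥48 hr.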
ELG1 repair inh – qHTS screen for small molecules that inhibit ELG1-dependent DNA repair in human embryonic kidney (HEK293T) cells expressing luciferase-tagged ELG1; AID 504467, 2011; HEK293T ELG1-luciferase reporter, luminescence, 16 h; DNA damage induced by 5-fluorouridine; actives 2.3% (n = 330,000); Potency, µM (highest dose often 46.1 µM), for inactives: at the highest dose activity change, negative = inhibition, actives largely listed as inhibitors; also: nearly all actives have a fitted effect of over 55% in size
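Quantitative HTS, concentration-response format. 2,000 cells/well co-treated with 5-fluorouridine and compound, 16 hr in 5% CO2 at 37 °C; ONE-Glo luminescence read after 30 min.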
TDP1 cell CPT – qHTS for Inhibitors of human tyrosyl-DNA phosphodiesterase 1 (TDP1): qHTS in cells in presence of CPT. chicken DT40 Tdp1-/-;hTDP1 cells + 20 nM CPT, ATP luminescence, 48 h. Potency, µM (top dose mostly 46.2 µM), for inactives: at the top dose activity change, negative = growth inhibition, usual class: inhibitors. actives 12% (n = 420,000). AID 686979, 2013; also: nearly all actives have a fitted effect of over 55% in size
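Cell growth measured by CellTiter-Glo luminescence after a minimum 48 h, 37 C compound exposure with 20 nM CPT in Tdp1-knockout DT40 cells stably expressing hTDP1, seeded 400/well; qHTS titration format.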
ALOX12 inh – Primary qHTS assay for inhibitors of human arachidonate 12S-lipoxygenase (ALOX12): Round 2 | actives 1.1% (n = 580,000) | Potency, µM (top dose mostly 108 µM), without a hit: at the highest dose activity change, negative = inhibition, actives largely listed as inhibitors | Polyunsaturated fatty acid lipoxygenase ALOX12 (Homo sapiens), P18054 | purified 12hLO, xylenol orange hydroperoxide absorbance
Target sequence (P18054 whole entry, looked up): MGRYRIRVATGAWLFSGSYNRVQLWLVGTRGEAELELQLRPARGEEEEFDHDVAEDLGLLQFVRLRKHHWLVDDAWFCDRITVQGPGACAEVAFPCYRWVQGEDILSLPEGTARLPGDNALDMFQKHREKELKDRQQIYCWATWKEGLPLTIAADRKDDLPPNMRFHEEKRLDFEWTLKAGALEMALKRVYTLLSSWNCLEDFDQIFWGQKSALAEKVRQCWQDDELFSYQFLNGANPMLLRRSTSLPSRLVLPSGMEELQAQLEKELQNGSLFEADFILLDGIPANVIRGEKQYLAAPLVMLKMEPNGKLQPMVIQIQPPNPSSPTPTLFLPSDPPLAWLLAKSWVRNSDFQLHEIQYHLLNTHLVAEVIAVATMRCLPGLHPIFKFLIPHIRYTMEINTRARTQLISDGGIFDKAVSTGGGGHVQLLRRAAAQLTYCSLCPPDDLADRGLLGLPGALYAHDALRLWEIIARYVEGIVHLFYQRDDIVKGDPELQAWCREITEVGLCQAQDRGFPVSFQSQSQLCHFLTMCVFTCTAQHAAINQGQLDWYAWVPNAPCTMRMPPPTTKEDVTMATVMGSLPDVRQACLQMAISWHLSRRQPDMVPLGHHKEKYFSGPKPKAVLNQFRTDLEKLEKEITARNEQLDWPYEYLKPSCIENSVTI
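Purified human 12hLO (150 nM final) in 25 mM Hepes, 0.01% Triton X-100, pH 7.0 was preincubated 15 min at room temperature with compound. Then 40 uM arachidonic acid was added, 30 min. Hydroperoxide was read by Fe-XO absorbance ratio 573/405 nm.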
Gal4-VP16 FLuc – VP16 counterscreen qHTS for inhibitors of ROR gamma transcriptional activity; Drosophila S2 Gal4-VP16 UAS-luciferase, luminescence, 20 h; Potency, µM (doses to about 53.6 µM), for the others: at the highest dose activity, negative = inhibition, most hits filed as inhibitors; actives 3.5% (n = 310,000); AID 2546, 2010;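 also: Gal4-VP16 expression switched on by copper sulfate through the metallothionein promoter; nearly all actives have a fitted effect of over 50% in size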
RORgamma inh – qHTS for inhibitors of ROR gamma transcriptional activity | Drosophila S2 Gal4-RORgamma UAS-luciferase reporter, 20 h | AID 2551, 2010 | Potency, µM (series often up to 53.6 µM), inactives show top-dose activity change, negative = inhibition, usual class: inhibitors | actives 5.4% (n = 310,000); also: nearly all actives have a fitted effect of over 60% in size
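Drosophila S2 cells stably expressing Gal4-DBD/mouse RORγ fusion under metallothionein promoter plus UAS-luciferase; compound 1 h, then 700 uM CuSO4 induction for 20 h at ambient temperature; inhibition read as reduced luminescence.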
The depositor's hits bear a star; i = inactive; ? = inconclusive; / = no result given; [ ] = remark or other dose. An excerpt weighted towards active compounds, which were near 15% of everything screened. Calls follow the shape of the dose curve; as a rule, active = well fitted curve in the direction sought with a large enough effect; inconclusive = small, poorly fitted or top-dose-only effect, or another doubt; inactive = no such curve, though single readings can be large; an effect the other way counts as inactive or inconclusive. % is scaled to controls: 0 for no effect and ±100 for the full control effect; potency is read from the fitted curve at half-maximal effect.

SMILES | DT40 TDP1 no CPT | ELG1 repair inh | TDP1 cell CPT | ALOX12 inh | Gal4-VP16 FLuc | RORgamma inh
CCOc1ccc(CCNC(=O)c2ccc(OCc3c(C)noc3C)cc2)cc1OCC | 21µM* | ? | 26µM* | -1% | / | /
CC(C)NC(=O)CSc1nnc(-c2cc3c(s2)CCC(C(C)(C)C)C3)n1C (stereo not given) | / | / | / | 19% | / | /
COc1ccc(CCNC(=O)c2nc(SCc3ccc(C)cc3)ncc2Cl)cc1OC | 10µM* | / | 12µM* | -13% | / | /
Cc1cccc(CC(=O)N2CC(C(=O)NCCc3ccncc3)C3(CCOCC3)C2)c1 (stereo not given) | / | / | / | 29% | / | /
CN1C(=O)CO[C@H](c2ccc(NC(=O)C(C)(C)C)cc2)[C@H]1CO | / | / | / | 10%[176 µM] | / | /
Cc1ccc(-c2csc3ncnc(Sc4nnc(C5CC5)o4)c23)cc1 | / | / | / | 43% | / | /
CCOc1ccc(CN(C)c2nc(-c3cccnc3)nc3ccccc23)cc1OC | ? | 18µM* | 13µM* | 1% | -5% | -20%
COc1ccc(CCNC(=O)c2ccc(OCc3c(C)noc3C)cc2)cc1OC | ? | ? | ? | -5% | / | /
COCC(=O)N1CCc2oc(C)c(C(=O)N(C)C)c2C1 | / | / | / | 24% | / | /
Cc1ccc(-c2nc3ccccc3[nH]2)cc1NC(=O)c1ccc2c(c1)OCO2 | ? | ? | ? | 16% | -4% | 26%
CCOC(=O)c1c(N/N=C/c2cccnc2)n[nH]c1C | 13µM* | ? | 13µM* | 0% | ? | -22%
O=C1Nc2ccccc2CC12CCN(Cc1cccc3ccccc13)C2 (stereo not given) | / | / | / | 100µM* | / | /
COc1cccc(Sc2cc(N3CCOCC3)nc(-c3ccccc3)n2)c1 | -32% | 11% | ? | 90% | -4% | 16%
Fc1cccc(-c2nn3c(CN4CCOCC4)nnc3s2)c1 | / | / | / | -1% | / | /
CC(C)c1onc(C(=O)Nc2cccc(O)c2)c1[N+](=O)[O-] | -6% | ? | -20% | -8% | -2% | 0%
O=C(NCC12CC3CC(CC(C3)C1)C2)C1CCCCC1 | / | / | / | 16% | / | /
Cc1ccc(C(=O)NNC(=O)CSc2nnc3c(n2)[nH]c2ccc(C)cc23)cc1 | 18µM* | 27% | ? | / | 0% | 25%
O=C(O)c1ccc(NC(=O)c2cn(-c3ccccc3)nc2-c2ccc(F)cc2)cc1 | ? | ? | ? | -12% | -4% | 36%
COCCNc1nc(Nc2ccc(C)cc2C)c2sccc2n1 | 1.5µM* | / | 1.8µM* | 3% | / | /
Cc1cccc(CN2C(=O)N/C(=C/c3cc(C)n(-c4cc(C)ccn4)c3C)C2=O)c1 | 23µM* | ? | ? | / | -2% | 30%
COC(C(=O)Nc1ccnn1C1CCN(C(=O)C2CCC2)CC1)c1ccccc1 (stereo not given) | / | / | / | 4% | / | /
Cc1ccc(C(=O)C2CCN(CC(=O)Nc3nc(C)cs3)CC2)cc1 | 16µM* | ? | 21µM* | 6%[57.4 µM] | -12% | -3%
CCOc1ccc(/C=N/NC(=O)COc2ccccc2-c2ccccc2)cc1 | ? | -19% | 18µM* | -17% | -10% | -8%
COc1cccc(C2=CC(=O)C[C@H](c3ccc(Cl)cc3)C2)c1OC | ? | 21µM* | 23µM* | -14% | / | /
O=C(Cc1ccccc1)NCCC1CCN(C(=O)Nc2ccc(F)cc2)CC1 | / | / | / | 28% | / | /
SMILES | DT40 TDP1 no CPT | ELG1 repair inh | TDP1 cell CPT | ALOX12 inh | Gal4-VP16 FLuc | RORgamma inh
COC(=O)c1ccccc1NC(=O)Cn1cnc2c(cnn2-c2ccc(C)c(C)c2)c1=O | -21% | / | -17% | / | / | /
Cc1cc(/N=C/C=C2/N(C)c3ccccc3C2(C)C)n(CCC#N)n1 | 6.5µM* | / | 8.2µM* | -57% | / | /
CC(=O)N1CCN(c2ccc(NC(=O)c3cccc(C)c3)cc2)CC1 | 1% | ? | 6% | i | -8% | 21%[1.91 µM]
CCc1ccc(NC(=O)N2CCN(c3ccc(F)cc3)CC2)cc1 | 26µM* | -2% | ? | -2% | 0% | -1%
Cc1noc(-c2cccs2)c1C(=O)NCc1ccco1 | / | / | / | 7% | / | /
Cc1ccccc1C(=O)N1C(C(=O)NC2CC2)COC12CCN(C(=O)c1cccc(Cl)c1)CC2 (stereo not given) | / | / | / | 31% | / | /
Cc1ccc(C)c(NC(=O)Cn2c(-c3cccc(Cl)c3)nc(C)c(CCO)c2=O)c1 | / | / | / | -5% | / | /
COc1ccc(-c2noc(CCC(=O)N3CCN(c4ccccc4C)CC3)n2)cc1 | -17% | -30% | ? | ? | / | /
Fc1ccc(-c2nnc3sc(C4COc5ccccc5O4)nn23)cc1 (stereo not given) | ? | 7% | ? | 10% | -2% | 17%
CCOC(=O)CCNC(=O)N1CCC(Oc2ncccc2C(=O)N2CCOCC2)C1 (stereo not given) | / | / | / | 20% | / | /
CCOC(=O)C1=C[C@@H](C(C)(C)C)N(S(=O)(=O)c2ccc(OC)cc2)[C@H]1c1ccccc1 | ? | / | 18µM* | 10% | / | /
CCOC(=O)C1(Cc2ccccc2)CCN(Cc2cccc(OC)c2O)CC1 | ? | ? | ? | 403% | 21% | 73%
C=CC(=O)Nc1cccc(Oc2ccnc(Nc3ccc(N4CCN(C)CC4)cc3)n2)c1 | 16µM* | / | ? | ? | / | /
Cn1cc(C(=O)CCl)c2ccccc21 | 4.6µM* | -27% | 2.3µM* | -19% | 7.9µM* | 11µM*
COC(=O)[C@@]12CCCCN1[C@H](c1ccc(-c3ccc(F)cc3)cc1)[C@@H]1C(=O)N(C)C(=O)[C@@H]12 | 13µM* | -29% | 21µM* | -14% | / | /
CN(CC(=O)O)C(=O)[C@H]1C[C@@](C)(C(=O)O)N(C)[C@H]1c1ccc(Cl)cc1 | / | / | / | -1% | / | /
COc1ccc(C(=O)CCC#N)cc1OC | / | / | / | 3% | / | /
Cc1ccc(S(=O)(=O)N2[C@H](CC(=O)OCc3ccccc3)OC[C@@H]2C(C)C)cc1 | 23µM* | / | 21µM* | 3% | / | /
CC(C)NC(=O)CN1CCN(C(=O)c2ccc3ccccc3n2)CC1 | / | / | / | 6% | / | /
COc1ccc(C(=O)C=CNNC(=O)c2ccc(Cl)cc2)cc1 | ? | -12% | 3.3µM* | ? | ? | -4%[1.91 µM]
O=C(CCCN1C(=O)/C(=C/c2ccccc2Cl)SC1=S)N1CCOCC1 | 16µM* | ? | ? | 1% | ? | ?
COC(=O)c1[nH]c2ccc(Cl)cc2c1NC(=O)CN1CCc2cc(OC)c(OC)cc2C1 | 21µM* | 9.2µM* | ? | 13% | ? | 10%

Assay outcomes from PubChem BioAssay.
